Pf growth 96h – Primary qHTS for delayed death inhibitors of the malarial parasite plastid, 96 hour incubation. P. falciparum luciferase reporter growth, 96 h. Potency, µM (doses to about 28.7 µM), for inactives: top-dose activity change, negative = inhibition, actives largely listed as inhibitors. actives 6.9% (n = 320,000); note: % is set by controls: 0 for no effect and ±100 for the full control effect
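Infected RBCs, 2% Hct / 0.05% parasitemia final; luciferase-reporter P. falciparum; cpd 96 h, 37 C, 5% CO2; luciferase detection reagent; luminescence.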
Sm TGR block – qHTS Assay for the Inhibitors of Schistosoma Mansoni Peroxiredoxins | Schistosoma mansoni thioredoxin glutathione reductase (TGR), Q962Y6 | purified TGR, DTNB reduction, TNB absorbance 405 nm | Potency, µM (doses to about 114 µM), for the others: at the top dose activity change, negative = inhibition, most hits filed as inhibitors | actives 3% (n = 360,000) | AID 485364, 2010; note: % is set by controls: 0 for no effect and ±100 for the full control effect; nearly all actives have a fitted effect of over 60% in size
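Kinetic colorimetric format: TGR-catalysed, NADPH-driven DTNB reduction monitored via TNB absorbance. Enzyme dispensed at 20 nM; compound exposure 15 min at room temperature before reaction start.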
AmpC detergent – qHTS Inhibitors of AmpC Beta-Lactamase (assay with detergent); P00811; AmpC hydrolysis of nitrocefin, absorbance 480 nm, 0.01% Triton; Potency, µM (series often up to 114 µM), for inactives: top-dose activity change, negative = inhibition, actives largely listed as inhibitors; actives 0.041% (n = 370,000);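 note: 0% = no-compound wells and -100% = no-enzyme wells; nearly all actives have a fitted effect of over 25% in size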
Target sequence (P00811 whole entry, looked up): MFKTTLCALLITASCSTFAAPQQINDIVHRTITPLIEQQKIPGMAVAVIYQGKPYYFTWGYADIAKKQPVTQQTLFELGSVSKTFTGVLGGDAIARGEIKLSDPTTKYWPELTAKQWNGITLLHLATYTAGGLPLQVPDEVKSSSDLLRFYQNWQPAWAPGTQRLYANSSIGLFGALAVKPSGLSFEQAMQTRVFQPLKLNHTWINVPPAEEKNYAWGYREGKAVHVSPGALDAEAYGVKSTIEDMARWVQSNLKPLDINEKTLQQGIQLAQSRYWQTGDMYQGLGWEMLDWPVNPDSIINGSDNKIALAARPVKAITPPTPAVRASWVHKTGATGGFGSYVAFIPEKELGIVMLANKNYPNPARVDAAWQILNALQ
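20 mM phosphate pH 7.0 + 0.01% (detergent screen) or 0.0001% Triton X-100; 5.3 nM AmpC reagent; cpd preinc 15 min RT; nitrocefin (800 uM stock) to start; A480 q20 s × 4 min; Activity was normalised to no-enzyme and no-compound control wells.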
Pf growth 48h – Primary qHTS for delayed death inhibitors of the malarial parasite plastid, 48 hour incubation. P. falciparum luciferase growth in erythrocytes, 48 h. Potency, µM (series often up to 28.7 µM), for inactives: at the highest dose activity change, negative = inhibition, usual class: inhibitors. actives 5.9% (n = 310,000); note: % is set by controls: 0 for no effect and ±100 for the full control effect
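Compounds are pin-transferred into medium, infected erythrocytes (2% hematocrit, 0.1% parasitemia final) are added, and plates sit one parasite generation at 37 C in 5% CO2. Detection reagent is then added and luminescence measured.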
AmpC inh no detg – qHTS Inhibitors of AmpC Beta-Lactamase (assay without detergent). P00811. AmpC nitrocefin hydrolysis, absorbance 480 nm, 0.0001% Triton. Potency, µM (doses to about 57.1 µM), inactives show at the highest dose activity change, negative = inhibition, hits mostly inhibitors. actives 0.52% (n = 330,000). AID 485341, 2010;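 note: plate controls were no compound for no effect and no enzyme for full effect; nearly all actives have a fitted effect of over 20% in size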
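AmpC (5.3 nM in the dispensed reagent) in 20 mM phosphate pH 7.0 with 0.01% (detergent screen) or 0.0001% Triton X-100 was preincubated with compounds for 15 min at room temperature. Nitrocefin was then added from an 800 uM solution, and hydrolysis was followed at 480 nm.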
SARS PLpro yeast – qHTS of Yeast-based Assay for SARS-CoV PLP. S. cerevisiae expressing SARS-CoV PLpro, growth rescue. Potency, µM (top dose mostly 32.9 µM), for inactives: top-dose activity, positive = growth rescue, hits mostly activators. actives 0.19% (n = 330,000); calls by dose curve; note: 0% is about no effect; nearly all actives have a fitted effect of over 55% in size
Numbers without * were called inactive; u = inconclusive; x = no result shown; [ ] = another dose, or the depositor's remark. In the library only some 12% were active in any assay of this set; here they are far more common. Unless noted, calls come from the whole dose curve; as a rule, active = well fitted curve in the direction sought with a large enough effect; inconclusive = small, poorly fitted or top-dose-only effect, or another doubt; inactive = no such curve, though single readings can be large; an effect the other way counts as inactive or inconclusive. Potency is the fitted concentration of half-maximal effect.

SMILES | Pf growth 96h | Sm TGR block | AmpC detergent | Pf growth 48h | AmpC inh no detg | SARS PLpro yeast
CCOc1cccc2cc(-c3nc4ccc(C(=O)O)cc4[nH]3)c(=O)oc12 | 317% | -10% | -10% | 128% | -18% | 0%
COc1ccc(NC(=O)c2cccc(S(=O)(=O)N3CCCCC3)c2)c(OC)c1 | 2.9µM* | 1% | -4% | -2% | 11% | -5%
COc1ccccc1CC(=O)Nc1ccc2nc(N3CCC(C)CC3)cc(C)c2c1 | x | -2% | 9% | x | x | x
Cc1ccc(N=Cc2c(O)n(-c3cc(Cl)ccc3N3CCOCC3)c(=O)c3ccccc23)cc1C | x | 7% | -7% | 2.6µM* | 17% | -2%
CC(=O)c1ccc(S(=O)(=O)N(C)CCCC(=O)N(C)Cc2c(F)cccc2Cl)cc1 | 12µM* | 5% | -3% | u | 99% | -26%
S=C(/N=c1/sccn1Cc1ccccc1)NC1CC1 | 12µM* | -14% | -1% | u | -51% | -5%
OC1(c2ccc(Cl)c(Cl)c2)C[n+]2ccccc2N1Cc1ccccc1 (stereo unspecified) | u | -18% | 3% | 3.7µM* | 30% | 0%
COc1ccc(/C=N/NC2=NS(=O)(=O)c3ccccc32)cc1 | u | -2% | 3% | u | -15% | 2%
Cc1ccc(NC(=O)CCCOc2ccccc2)cc1S(=O)(=O)N1CCOCC1 | u | 5% | 5% | 10µM* | -2% | 4%
Cc1n(C)c2cc(Cl)ccc2[n+]1Cc1ccccc1 | 22% | -5% | -1% | 2.9µM* | 0% | 0%
CC1CCC(C(C)C)C(OCC(O)C[N+]2(C)CCCCC2)C1 (stereo unspecified) | 92% | 7% | 1% | u | 12% | 1%
Cc1ccc2oc(=O)c3cc(C(=O)NCc4ccco4)sc3c2c1 | 9.3µM* | -3% | -11% | x | -12% | -4%
CCCN1C2CCCC1CC(NC(=O)Nc1cccc(C(C)=O)c1)C2 (stereo unspecified) | u | 1% | -14% | u | -16% | -2%
CCCCOc1ccc(N(CC(=O)NCCOC)C(=O)CCC(=O)Nc2ccccn2)cc1 | u | 0% | u | 5% | 28% | -6%
CCn1cc([N+](=O)[O-])c(C(=O)N2N=C(c3ccc(OC)cc3OC)CC2c2ccccc2O)n1 (stereo unspecified) | 10µM* | 3% | u | u | 5% | u
Cn1c(CC(=O)Nc2ccc(Cl)c(Cl)c2)nnc1SCC(=O)NCc1ccccc1 | 34% | 8% | -5% | 5% | -3% | -1%
Cc1cccc(C(=O)N2CCNC(=O)C2CC(=O)Nc2ccc(F)cc2)c1 (stereo unspecified) | x | 3% | 20% | x | x | x
COc1ccccc1NS(=O)(=O)c1cc(NC(=O)CC(C)(C)C)ccc1N1CCOCC1 | u | -6% | 4% | u | 32% | 1%
CN(C)c1ccc(N2C(=NC(=O)CC3CCCCC3)SC3CS(=O)(=O)CC32)cc1 (stereo unspecified) | u | -3% | 0% | -5% | -1% | 8%
N#CC12COC3(CCCCC3C1(C#N)C#N)OC2=N (stereo unspecified) | 22% | 18µM* | 0% | 7% | -8% | 0%
CCC(=Nc1ccccc1OC)C1=C(O)CC(c2ccccc2)CC1=O (stereo unspecified) | 0.41µM* | 9% | 1% | -23% | -27% | -7%
CC(C)c1nc(C(=O)N2CCCC(N3CCN(c4cccc(Cl)c4)CC3)C2)cs1 (stereo unspecified) | 3.7µM* | -20% | -3% | u | 146% | -2%
O=C(Oc1ccc(=O)n(-c2ccccc2)n1)c1ccc(Cl)cc1 | 31% | u | u | 0% | -7% | -2%
O=C(NC(=S)Nc1ccc(Br)cn1)c1cccnc1 | u | 14% | 0% | u | 17% | 0%
COc1ccc(CNCC(O)(c2ccccc2)c2ccc(F)cc2)cc1OC (stereo unspecified) | 8.3µM* | -2% | -1% | 7.4µM* | -2% | -1%
SMILES | Pf growth 96h | Sm TGR block | AmpC detergent | Pf growth 48h | AmpC inh no detg | SARS PLpro yeast
CC(C)(C)OC(=O)N1CCC(c2c(C(=O)N3CCN(c4ccccn4)CC3)cnn2-c2ccccc2Cl)CC1 | x | 15% | 23% | x | x | x
CCOC(=O)c1c(S(=O)(=O)N2CCC(C)CC2)c(C)n(C)c1C | 8.3µM* | -3% | 3% | 10% | 11% | u
COc1cccc(CN(C)C(=O)/C=C/c2ccc(S(=O)(=O)N3CCCCCC3)cc2)c1 | 12µM* | -22% | -1% | 12µM* | 58% | 2%
COc1ccccc1-n1c(=S)[nH]c2c(sc(=S)n2-c2ccccc2C)c1=O | -5% | -1% | u | 0% | -22% | 3%
COc1ccc(CCNC(=O)c2ccc(Cl)cc2)cc1OC | u | 3% | -1% | 0% | -20% | 0%
CCOC(=O)c1cccc(NC(=O)C(C)n2nc(C)c3c(C)n(-c4ccccc4)nc3c2=O)c1 (stereo unspecified) | x | -3% | 3% | x | x | x
CCCS(=O)(=O)N1CC(=O)N(c2ccccc2F)C(C)(C(=O)NC2CCCCCC2)C1 (stereo unspecified) | x | 3% | 20% | x | x | x
CC(/C=C/C=C(\C)C(=O)O[C@@H]1O[C@H](CO[C@@H]2O[C@H](CO)[C@@H](O)[C@H](O)[C@H]2O)[C@@H](O)[C@H](O)[C@H]1O)=C\C=C\C=C(C)\C=C\C=C(/C)C(=O)O[C@@H]1O[C@H](CO[C@@H]2O[C@H](CO)[C@@H](O)[C@H](O)[C@H]2O)[C@@H](O)[C@H](O)[C@H]1O | 11% | x | x | -1% | x | x
C#Cc1ccc(CN2CCCC(C(=O)Nc3ccccc3Oc3cccnc3)C2)cc1 (stereo unspecified) | -19% | -1% | 2% | 10µM* | 86% | 0%
COc1ccc(OCC(=O)N/N=C(\C)c2ccc(OC)cc2)cc1 | -18% | -4% | -14% | 4% | -19%[11.4 µM] | -2%
COc1cccc(NC(=O)/C=C/c2ccc(S(=O)(=O)N3CCOCC3)cc2)c1 | 10µM* | 1% | -4% | u | -33% | -2%
CCCCn1c(C(C)NC(=O)CC)nc2ccccc21 (stereo unspecified) | 1% | 5% | u | -7% | -2% | -6%
O=C(CCCn1c(=O)c2cccn2c2ccccc21)NCc1ccccc1Br | x | 0% | 23% | x | x | x
CCCCn1c(=O)n(CC(=O)Nc2ccc(C)c(Cl)c2)c(=O)c2c1ncn2Cc1ccco1 | 4.7µM* | u | 0% | 12µM* | -23% | -5%
O=C(C1CC1)N1CCC(c2nc(-c3ccc(S(=O)(=O)N4CCCC4)cc3)no2)CC1 | u | -28% | -12% | x | 63% | -11%
O=C(Nc1cccc(C(F)(F)F)c1)Nc1ccc(N2CCCC2)c(S(=O)(=O)Nc2ccccc2Cl)c1 | u | -12% | -13% | u | -53% | 0%

From PubChem BioAssay
